Common to all, as to assay: DAPPL (digital affinity profiling via proximity ligation, sequencing); 10 mM Tris-HCl pH 7.5, 50 mM NaCl, 1 mM DTT, 4% glycerol, room temperature, 30 min; GST-TFs on glutathione beads, 16-mer random dsDNA library, 0.1% formaldehyde crosslink after washing; high values mean tight binding
One experiment addresses T1, FLI1 (Homo sapiens, UniProt Q01543 1-452).
T1 sequence: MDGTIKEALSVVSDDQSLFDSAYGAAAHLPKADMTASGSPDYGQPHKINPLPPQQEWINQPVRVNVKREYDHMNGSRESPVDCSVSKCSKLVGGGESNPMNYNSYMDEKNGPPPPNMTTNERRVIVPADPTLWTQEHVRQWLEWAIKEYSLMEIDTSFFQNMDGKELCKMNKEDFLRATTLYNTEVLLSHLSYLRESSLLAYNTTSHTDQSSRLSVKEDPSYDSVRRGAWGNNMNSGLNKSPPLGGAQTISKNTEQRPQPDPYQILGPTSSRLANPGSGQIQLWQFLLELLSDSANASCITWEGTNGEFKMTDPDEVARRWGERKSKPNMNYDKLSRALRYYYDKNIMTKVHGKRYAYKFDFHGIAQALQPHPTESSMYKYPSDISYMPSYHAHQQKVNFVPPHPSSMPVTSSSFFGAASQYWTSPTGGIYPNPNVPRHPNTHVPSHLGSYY
The settings on record: protein: recombinant; tags: N-terminal GST; dsDNA, one strand shown. In short, it runs like this:
(§1)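 Pools were built from human transcription factors expressed in yeast as GST fusions, captured on glutathione beads and DNA-barcoded, along with a tag-only sample. Incubation with 200 nmole of a 16-mer random double-stranded DNA library lasted 30 min at room temperature in Tris/NaCl/DTT/glycerol buffer, and was followed by washing, 0.1% formaldehyde crosslinking, proximity ligation, PCR amplification and Illumina NextSeq500 sequencing. Binding signal is the quotient of each hexamer's read frequency for a factor and its frequency for the tag-only sample.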

Another experiment addresses T2, ELK1 (Homo sapiens, UniProt P19419 1-428).
T2 sequence: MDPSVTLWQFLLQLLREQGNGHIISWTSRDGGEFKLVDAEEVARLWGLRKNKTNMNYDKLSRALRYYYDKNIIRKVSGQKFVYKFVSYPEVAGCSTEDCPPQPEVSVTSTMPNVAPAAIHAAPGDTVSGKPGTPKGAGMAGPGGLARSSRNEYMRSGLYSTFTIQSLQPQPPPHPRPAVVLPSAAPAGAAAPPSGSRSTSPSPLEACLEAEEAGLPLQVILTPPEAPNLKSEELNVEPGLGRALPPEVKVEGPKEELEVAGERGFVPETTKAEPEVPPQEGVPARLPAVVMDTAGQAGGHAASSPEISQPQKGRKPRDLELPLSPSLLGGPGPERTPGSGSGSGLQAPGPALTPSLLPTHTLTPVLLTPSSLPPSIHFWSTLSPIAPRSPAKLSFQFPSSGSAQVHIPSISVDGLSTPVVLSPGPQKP
The settings on record: protein: recombinant; tags: N-terminal GST; dsDNA, one strand shown. In short, it runs like this: as §1

The next experiment concerns the target T3, GABPA (Homo sapiens, UniProt Q06546 1-454).
T3 sequence: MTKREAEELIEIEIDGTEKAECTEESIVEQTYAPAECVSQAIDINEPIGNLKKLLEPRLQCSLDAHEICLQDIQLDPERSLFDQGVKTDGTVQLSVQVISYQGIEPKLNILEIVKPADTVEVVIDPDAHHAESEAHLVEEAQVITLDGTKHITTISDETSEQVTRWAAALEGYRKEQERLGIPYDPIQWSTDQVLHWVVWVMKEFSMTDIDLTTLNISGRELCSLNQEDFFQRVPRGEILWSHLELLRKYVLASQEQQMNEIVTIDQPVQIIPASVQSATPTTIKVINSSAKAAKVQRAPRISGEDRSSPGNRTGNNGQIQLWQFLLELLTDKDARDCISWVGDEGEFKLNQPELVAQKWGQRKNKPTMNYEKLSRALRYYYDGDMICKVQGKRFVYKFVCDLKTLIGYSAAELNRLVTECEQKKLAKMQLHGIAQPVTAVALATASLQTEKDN
The conditions noted are these: protein: recombinant; tags: N-terminal GST; dsDNA, one strand shown. In short, it runs like this: as §1

The target of another experiment is T4, ERG (Homo sapiens, UniProt P11308 1-479).
T4 sequence: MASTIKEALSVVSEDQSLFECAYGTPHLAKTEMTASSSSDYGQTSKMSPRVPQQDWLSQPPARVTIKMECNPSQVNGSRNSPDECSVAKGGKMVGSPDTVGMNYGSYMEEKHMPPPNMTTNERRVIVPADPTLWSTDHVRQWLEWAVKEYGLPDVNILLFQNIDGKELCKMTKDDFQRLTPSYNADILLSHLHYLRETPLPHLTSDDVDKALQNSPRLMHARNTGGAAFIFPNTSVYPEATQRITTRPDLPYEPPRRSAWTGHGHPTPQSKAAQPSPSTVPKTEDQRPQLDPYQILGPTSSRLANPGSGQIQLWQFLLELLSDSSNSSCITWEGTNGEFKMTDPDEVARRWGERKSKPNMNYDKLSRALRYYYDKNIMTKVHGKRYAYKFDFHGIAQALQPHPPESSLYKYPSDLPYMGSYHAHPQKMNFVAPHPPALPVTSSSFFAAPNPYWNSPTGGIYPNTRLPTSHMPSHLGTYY
The settings on record: protein: recombinant; tags: N-terminal GST; dsDNA, one strand shown. In short, it runs like this: as §1

The target in the next experiment is ELF1 (Homo sapiens, UniProt P32519 1-619). The conditions noted are these: protein: recombinant; tags: N-terminal GST; dsDNA, one strand shown. In short, it runs like this:
as §1

In another experiment the target is T5, EHF (Homo sapiens, UniProt Q9NZC4 1-300).
T5 sequence: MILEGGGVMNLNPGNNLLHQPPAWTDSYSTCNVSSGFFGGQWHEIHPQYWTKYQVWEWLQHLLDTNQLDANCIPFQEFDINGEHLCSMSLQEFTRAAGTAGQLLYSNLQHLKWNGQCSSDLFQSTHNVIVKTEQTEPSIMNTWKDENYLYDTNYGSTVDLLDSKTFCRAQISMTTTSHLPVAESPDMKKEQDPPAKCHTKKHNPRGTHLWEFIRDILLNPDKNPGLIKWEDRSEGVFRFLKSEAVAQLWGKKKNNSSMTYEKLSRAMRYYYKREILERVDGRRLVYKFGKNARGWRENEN
The conditions noted are these: protein: recombinant; tags: N-terminal GST; dsDNA, one strand shown. In short, it runs like this:
as §1

The next experiment concerns the target SPI1 (Homo sapiens, UniProt P17947 1-270). The settings on record: protein: recombinant; tags: N-terminal GST; dsDNA, one strand shown. In short, it runs like this: as §1
In the next experiment the target is SPIB (Homo sapiens, UniProt Q01892 1-262). The conditions noted are these: protein: recombinant; tags: N-terminal GST; dsDNA, one strand shown. In short, it runs like this: as §1
A further experiment addresses T6, ELK3 (Homo sapiens, UniProt P41970 1-407).
T6 sequence: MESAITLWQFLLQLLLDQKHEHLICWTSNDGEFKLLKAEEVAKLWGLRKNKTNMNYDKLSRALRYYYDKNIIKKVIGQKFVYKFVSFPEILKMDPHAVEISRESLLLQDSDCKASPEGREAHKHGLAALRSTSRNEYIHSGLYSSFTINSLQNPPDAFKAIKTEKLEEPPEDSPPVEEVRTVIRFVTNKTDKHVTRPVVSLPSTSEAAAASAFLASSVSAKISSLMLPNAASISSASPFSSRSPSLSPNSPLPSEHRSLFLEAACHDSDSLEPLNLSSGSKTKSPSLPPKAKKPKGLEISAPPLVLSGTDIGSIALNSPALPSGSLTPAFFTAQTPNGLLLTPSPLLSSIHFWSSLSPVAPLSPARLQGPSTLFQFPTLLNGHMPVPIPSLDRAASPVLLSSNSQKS
The settings on record: protein: recombinant; tags: N-terminal GST; dsDNA, one strand shown. In short, it runs like this: as §1

A further experiment deals with T7, FEV (Homo sapiens, UniProt Q99581 1-238).
T7 sequence: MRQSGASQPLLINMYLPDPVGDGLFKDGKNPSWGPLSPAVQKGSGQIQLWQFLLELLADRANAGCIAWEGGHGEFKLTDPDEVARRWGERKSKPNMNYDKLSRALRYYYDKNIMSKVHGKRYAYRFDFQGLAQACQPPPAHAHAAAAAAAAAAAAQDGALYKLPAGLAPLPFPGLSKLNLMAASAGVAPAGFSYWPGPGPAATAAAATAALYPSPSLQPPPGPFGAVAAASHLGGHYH
The settings on record: protein: recombinant; tags: N-terminal GST; dsDNA, one strand shown. In short, it runs like this: as §1

The next experiment deals with ETV5 (Homo sapiens, UniProt P41161 1-510). The conditions noted are these: protein: recombinant; tags: N-terminal GST; dsDNA, one strand shown. In short, it runs like this:
as §1

A further experiment addresses HSF1 (Homo sapiens, UniProt Q00613 1-529). The settings on record: protein: recombinant; tags: N-terminal GST; chain copies: 3; dsDNA, one strand shown. In short, it runs like this:
as §1

Another experiment addresses T8, SPIC (Homo sapiens, UniProt Q8N5J4 1-248).
T8 sequence: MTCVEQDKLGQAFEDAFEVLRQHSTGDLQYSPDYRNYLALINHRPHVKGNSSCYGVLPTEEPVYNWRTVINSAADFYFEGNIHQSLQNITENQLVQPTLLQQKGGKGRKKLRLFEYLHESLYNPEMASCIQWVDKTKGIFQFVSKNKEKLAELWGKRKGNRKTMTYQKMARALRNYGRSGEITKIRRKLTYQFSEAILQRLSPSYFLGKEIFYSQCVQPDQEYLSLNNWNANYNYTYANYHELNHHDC
The settings on record: protein: recombinant; tags: N-terminal GST; dsDNA, one strand shown. In short, it runs like this:
as §1

The target of a further experiment is ELF4 (Homo sapiens, UniProt Q99607 1-663). The settings on record: protein: recombinant; tags: N-terminal GST; dsDNA, one strand shown. In short, it runs like this:
as §1

In the next experiment the target is T9, ELK4 (Homo sapiens, UniProt P28324-2 1-405).
T9 sequence: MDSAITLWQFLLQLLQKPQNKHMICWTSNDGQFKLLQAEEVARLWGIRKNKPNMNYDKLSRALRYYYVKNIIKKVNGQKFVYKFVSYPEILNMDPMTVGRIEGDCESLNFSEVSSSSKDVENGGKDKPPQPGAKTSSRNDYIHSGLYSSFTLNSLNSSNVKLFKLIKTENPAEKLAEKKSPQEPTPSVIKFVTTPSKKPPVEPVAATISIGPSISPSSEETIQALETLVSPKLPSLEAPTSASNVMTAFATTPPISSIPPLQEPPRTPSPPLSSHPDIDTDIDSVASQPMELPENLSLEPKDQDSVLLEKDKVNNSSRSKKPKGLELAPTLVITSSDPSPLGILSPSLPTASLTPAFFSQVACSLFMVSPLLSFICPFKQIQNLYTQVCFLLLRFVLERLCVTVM
The conditions noted are these: protein: recombinant; tags: N-terminal GST; dsDNA, one strand shown. In short, it runs like this:
as §1

The target of a further experiment is T10, ETV2 (Homo sapiens, UniProt O00321 1-342).
T10 sequence: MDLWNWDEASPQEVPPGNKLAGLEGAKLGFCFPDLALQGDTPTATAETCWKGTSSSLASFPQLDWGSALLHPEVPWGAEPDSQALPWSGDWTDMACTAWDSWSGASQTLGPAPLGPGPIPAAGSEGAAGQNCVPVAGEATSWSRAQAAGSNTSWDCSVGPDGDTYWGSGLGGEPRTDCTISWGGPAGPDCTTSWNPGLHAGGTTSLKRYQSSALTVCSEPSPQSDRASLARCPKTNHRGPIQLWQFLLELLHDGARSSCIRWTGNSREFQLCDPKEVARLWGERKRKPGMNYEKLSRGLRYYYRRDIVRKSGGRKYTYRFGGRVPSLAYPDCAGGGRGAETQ
The settings on record: protein: recombinant; tags: N-terminal GST; dsDNA, one strand shown. In short, it runs like this:
as §1

Another experiment concerns the target T11, ELF3 (Homo sapiens, UniProt P78545 1-371).
T11 sequence: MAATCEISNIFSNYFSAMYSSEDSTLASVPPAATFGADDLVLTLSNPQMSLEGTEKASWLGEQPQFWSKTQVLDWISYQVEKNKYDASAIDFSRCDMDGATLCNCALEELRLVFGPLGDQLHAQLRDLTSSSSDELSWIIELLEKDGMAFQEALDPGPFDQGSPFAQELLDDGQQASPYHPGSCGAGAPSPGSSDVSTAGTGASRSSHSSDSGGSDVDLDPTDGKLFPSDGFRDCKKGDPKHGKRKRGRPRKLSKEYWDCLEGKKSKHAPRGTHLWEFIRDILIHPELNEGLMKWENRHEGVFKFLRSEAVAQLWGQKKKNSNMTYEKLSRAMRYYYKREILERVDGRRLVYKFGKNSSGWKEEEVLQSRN
The conditions noted are these: protein: recombinant; tags: N-terminal GST; dsDNA, one strand shown. In short, it runs like this:
as §1

A further experiment concerns the target CRX (Homo sapiens, UniProt O43186 1-299). The conditions noted are these: protein: recombinant; tags: N-terminal GST; dsDNA, one strand shown. In short, it runs like this: as §1
The target of the next experiment is ETV1 (Homo sapiens, UniProt P50549 1-477). The conditions noted are these: protein: recombinant; tags: N-terminal GST; dsDNA, one strand shown. In short, it runs like this: as §1
Chain of ETV1 (P50549 whole entry): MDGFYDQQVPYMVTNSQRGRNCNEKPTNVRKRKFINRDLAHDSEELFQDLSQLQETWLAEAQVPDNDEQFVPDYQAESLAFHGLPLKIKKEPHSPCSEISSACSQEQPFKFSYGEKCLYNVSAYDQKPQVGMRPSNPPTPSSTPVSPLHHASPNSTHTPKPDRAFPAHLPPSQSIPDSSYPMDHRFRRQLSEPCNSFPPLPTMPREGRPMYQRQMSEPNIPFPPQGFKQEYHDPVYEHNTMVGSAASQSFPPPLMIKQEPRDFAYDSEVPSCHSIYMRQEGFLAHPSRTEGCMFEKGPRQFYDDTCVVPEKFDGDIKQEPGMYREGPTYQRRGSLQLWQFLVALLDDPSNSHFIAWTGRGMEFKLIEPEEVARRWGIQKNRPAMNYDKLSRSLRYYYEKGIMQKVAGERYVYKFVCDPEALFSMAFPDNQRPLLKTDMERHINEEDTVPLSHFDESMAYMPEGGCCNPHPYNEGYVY

Chain of SPIB (Q01892 whole entry): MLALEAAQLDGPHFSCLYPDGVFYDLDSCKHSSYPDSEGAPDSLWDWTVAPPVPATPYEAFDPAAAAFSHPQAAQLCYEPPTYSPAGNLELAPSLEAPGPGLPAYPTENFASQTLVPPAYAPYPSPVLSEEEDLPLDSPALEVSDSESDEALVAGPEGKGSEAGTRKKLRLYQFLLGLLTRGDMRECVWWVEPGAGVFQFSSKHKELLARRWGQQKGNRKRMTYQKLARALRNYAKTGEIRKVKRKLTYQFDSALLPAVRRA
Chain of ELF4 (Q99607 whole entry): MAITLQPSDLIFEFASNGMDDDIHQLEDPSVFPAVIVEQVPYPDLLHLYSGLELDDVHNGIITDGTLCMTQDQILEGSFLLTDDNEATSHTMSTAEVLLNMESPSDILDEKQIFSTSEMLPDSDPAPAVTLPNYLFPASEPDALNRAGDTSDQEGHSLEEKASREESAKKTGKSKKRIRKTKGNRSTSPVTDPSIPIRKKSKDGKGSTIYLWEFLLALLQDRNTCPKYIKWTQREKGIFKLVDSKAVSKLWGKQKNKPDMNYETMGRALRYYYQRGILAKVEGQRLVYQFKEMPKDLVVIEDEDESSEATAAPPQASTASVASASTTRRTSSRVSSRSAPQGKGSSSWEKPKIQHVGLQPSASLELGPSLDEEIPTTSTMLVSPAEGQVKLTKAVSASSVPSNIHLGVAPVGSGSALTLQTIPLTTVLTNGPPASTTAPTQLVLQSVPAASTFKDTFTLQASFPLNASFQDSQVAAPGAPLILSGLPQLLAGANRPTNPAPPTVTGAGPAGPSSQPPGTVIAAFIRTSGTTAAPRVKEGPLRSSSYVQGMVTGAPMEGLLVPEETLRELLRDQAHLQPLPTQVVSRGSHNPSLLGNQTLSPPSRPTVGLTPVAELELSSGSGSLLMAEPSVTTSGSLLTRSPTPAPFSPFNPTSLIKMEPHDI
Chain of HSF1 (Q00613 whole entry): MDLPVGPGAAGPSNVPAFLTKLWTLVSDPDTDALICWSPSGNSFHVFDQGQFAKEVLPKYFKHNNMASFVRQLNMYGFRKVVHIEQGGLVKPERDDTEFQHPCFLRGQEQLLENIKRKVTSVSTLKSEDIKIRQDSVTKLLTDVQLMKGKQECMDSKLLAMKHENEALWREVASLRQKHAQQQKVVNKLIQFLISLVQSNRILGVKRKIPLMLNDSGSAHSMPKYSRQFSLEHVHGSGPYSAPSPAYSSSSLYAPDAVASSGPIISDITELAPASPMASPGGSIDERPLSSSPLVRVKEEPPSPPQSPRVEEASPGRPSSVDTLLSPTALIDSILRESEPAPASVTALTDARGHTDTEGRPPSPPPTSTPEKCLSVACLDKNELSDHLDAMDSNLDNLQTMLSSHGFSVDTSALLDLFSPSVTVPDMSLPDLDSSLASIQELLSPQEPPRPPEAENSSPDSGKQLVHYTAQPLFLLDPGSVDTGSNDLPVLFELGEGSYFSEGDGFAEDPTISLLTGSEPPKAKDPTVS
Chain of CRX (O43186 whole entry): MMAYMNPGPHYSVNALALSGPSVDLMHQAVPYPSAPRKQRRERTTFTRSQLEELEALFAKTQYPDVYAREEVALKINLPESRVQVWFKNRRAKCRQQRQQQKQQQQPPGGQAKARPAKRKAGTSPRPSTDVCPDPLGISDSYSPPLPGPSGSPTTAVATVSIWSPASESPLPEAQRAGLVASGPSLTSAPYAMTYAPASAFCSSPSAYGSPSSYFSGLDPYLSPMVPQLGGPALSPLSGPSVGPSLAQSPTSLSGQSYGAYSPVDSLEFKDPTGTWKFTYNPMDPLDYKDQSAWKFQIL
Chain of ETV5 (P41161 whole entry): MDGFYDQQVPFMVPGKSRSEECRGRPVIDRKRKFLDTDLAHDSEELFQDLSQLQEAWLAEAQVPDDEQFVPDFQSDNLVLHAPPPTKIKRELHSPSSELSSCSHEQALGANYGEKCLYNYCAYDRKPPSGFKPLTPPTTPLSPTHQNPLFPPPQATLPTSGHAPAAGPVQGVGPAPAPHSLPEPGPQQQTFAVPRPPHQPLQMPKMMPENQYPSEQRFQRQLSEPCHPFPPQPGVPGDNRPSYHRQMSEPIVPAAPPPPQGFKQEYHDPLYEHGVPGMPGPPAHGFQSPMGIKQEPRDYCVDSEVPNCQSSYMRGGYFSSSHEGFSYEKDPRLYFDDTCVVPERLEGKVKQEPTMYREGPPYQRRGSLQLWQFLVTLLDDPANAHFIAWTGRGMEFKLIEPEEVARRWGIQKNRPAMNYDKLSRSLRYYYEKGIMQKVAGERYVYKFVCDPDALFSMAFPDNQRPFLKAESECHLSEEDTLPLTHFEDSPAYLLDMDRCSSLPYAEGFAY
Chain of ELF1 (P32519 whole entry): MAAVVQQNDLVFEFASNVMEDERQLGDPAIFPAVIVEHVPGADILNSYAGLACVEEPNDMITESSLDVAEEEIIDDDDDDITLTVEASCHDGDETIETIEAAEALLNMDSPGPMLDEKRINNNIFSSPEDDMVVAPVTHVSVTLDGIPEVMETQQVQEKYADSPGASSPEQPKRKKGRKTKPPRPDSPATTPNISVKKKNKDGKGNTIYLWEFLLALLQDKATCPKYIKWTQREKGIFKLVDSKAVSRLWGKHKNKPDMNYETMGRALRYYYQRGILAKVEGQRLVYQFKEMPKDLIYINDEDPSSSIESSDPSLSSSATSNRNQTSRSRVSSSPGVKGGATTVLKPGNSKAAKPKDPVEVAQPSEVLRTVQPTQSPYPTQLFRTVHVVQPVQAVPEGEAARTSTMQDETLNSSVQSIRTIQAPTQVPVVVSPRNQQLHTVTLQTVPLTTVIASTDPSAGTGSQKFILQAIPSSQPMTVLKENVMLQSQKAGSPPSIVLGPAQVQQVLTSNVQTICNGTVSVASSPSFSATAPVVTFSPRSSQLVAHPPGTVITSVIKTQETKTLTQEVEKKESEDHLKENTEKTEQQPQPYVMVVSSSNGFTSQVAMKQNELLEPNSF

Take CCTATT: the binding signal in the experiment with FLI1 is 1.47 fold enrichment (6-mer frequency, TF over GST control); with ELK1 it was 1.55 fold enrichment (6-mer frequency, TF over GST control); with GABPA, 1.49 fold enrichment (6-mer frequency, TF over GST control); with ERG, 1.53 fold enrichment (6-mer frequency, TF over GST control); with ELF1, 1.56 fold enrichment (6-mer frequency, TF over GST control); with EHF it was 1.64 fold enrichment (6-mer frequency, TF over GST control). Also, the binding signal with SPI1 was 1.55 fold enrichment (6-mer frequency, TF over GST control); with SPIB it was 1.44 fold enrichment (6-mer frequency, TF over GST control); with ELK3, 1.4 fold enrichment (6-mer frequency, TF over GST control); in the experiment with FEV, 1.39 fold enrichment (6-mer frequency, TF over GST control); with ETV5, 1.51 fold enrichment (6-mer frequency, TF over GST control); with HSF1, 1.43 fold enrichment (6-mer frequency, TF over GST control). For the same sequence, the binding signal in the experiment with SPIC is 1.46 fold enrichment (6-mer frequency, TF over GST control); with ELF4, 1.44 fold enrichment (6-mer frequency, TF over GST control); with ELK4 it was 1.37 fold enrichment (6-mer frequency, TF over GST control); with ETV2, 1.46 fold enrichment (6-mer frequency, TF over GST control); with ELF3, 1.54 fold enrichment (6-mer frequency, TF over GST control); with CRX, 1.67 fold enrichment (6-mer frequency, TF over GST control). The binding signal with ETV1 is 1.55 fold enrichment (6-mer frequency, TF over GST control).

Values taken from paper PMC7862700, “An all-to-all approach to the identification of sequence-specific readers for epigenetic DNA modifications on cytosine”.
